Most compounds without a hit are left out; they make up all but 4.6% or so of the library.
Wee1 stabilizer – human Wee1 degradation inhibition, primary screen; HeLa Luc-Wee1K328M stability, luciferase luminescence; 100% = proteasome inhibitor MG132 effect; reporter increase, % at 5 µM; actives 1.2% (n = 220,000); AID 1321;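 active means activation above the mean of all tested compounds plus 3 SD, set per screening run, cut at about 8.8% in these data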;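 further: cells exposed to compound for 20 h before luminescence read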
Target sequence (P30291 whole entry K328M): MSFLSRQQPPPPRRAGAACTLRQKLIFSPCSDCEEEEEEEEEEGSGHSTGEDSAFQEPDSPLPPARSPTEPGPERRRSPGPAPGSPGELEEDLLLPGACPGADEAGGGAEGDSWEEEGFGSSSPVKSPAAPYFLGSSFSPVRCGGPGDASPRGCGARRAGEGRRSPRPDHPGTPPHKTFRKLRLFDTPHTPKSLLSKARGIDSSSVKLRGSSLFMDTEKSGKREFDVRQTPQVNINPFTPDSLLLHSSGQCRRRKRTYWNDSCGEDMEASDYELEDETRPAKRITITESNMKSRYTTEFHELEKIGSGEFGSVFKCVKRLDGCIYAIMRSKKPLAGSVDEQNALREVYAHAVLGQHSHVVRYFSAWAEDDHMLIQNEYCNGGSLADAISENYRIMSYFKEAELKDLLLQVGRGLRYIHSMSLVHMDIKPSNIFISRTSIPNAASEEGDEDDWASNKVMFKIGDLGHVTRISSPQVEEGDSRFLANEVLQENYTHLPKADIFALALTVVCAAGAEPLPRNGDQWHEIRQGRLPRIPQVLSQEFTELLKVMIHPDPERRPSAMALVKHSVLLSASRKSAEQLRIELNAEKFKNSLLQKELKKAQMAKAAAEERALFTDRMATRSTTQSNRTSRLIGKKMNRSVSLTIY
hcDAF-12 act – activators of H. contortus DAF-12 nuclear receptor; HEK293 hcDAF-12 lit1-tk-luc reporter, luminescence; 0% DMSO, 100% Δ7-dafachronic acid; actives 1.4% (n = 370,000); AID 652067; activation, % at 6.8 µM;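 active means activation above the mean of all tested compounds plus 3 SD, cut at about 5.5% in these data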
DAX1 inh-1 – NR0B1 (DAX1) inhibition. inhibition, % at 6.75 µM. P51843. HEK293 Gal4-DAX1 luciferase reporter, luminescence. actives 0.99% (n = 340,000);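 active means inhibition above the mean over all tested compounds plus 3 SD, cut at about 4.2% in these data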;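 further: inhibition shows as a rise in luminescence from relieved DAX1 repression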
hgDAF-12 ag – hgDAF-12 agonism, primary luciferase screen; activation, % at 6.8 µM; actives 1.8% (n = 370,000); HEK293 GAL4-hgDAF12 UAS-luciferase reporter, agonist luminescence; normalized to butyrate control;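 active means activation above a cutoff set at the mean of all screened compounds plus 3 SD, cut at about 10% in these data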
DAX1 inh-2 – inhibitors of DAX1 repression of SF-1 activated StAR promoter | actives 1.1% (n = 370,000) | HEK293T StAR-luciferase reporter, SF-1/DAX-1 repression relief | inhibition, % at 6.8 µM;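 active means inhibition above the mean over all tested compounds plus 3 SD, cut at about 3.6% in these data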;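 further: higher inhibition means more luminescence from relief of DAX-1 repression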
ssDAF-12 act – activates DAF-12 receptor from parasite S. stercoralis; HEK293 ssDAF-12/GRIP1 lit1-tk-luc reporter, luminescence; % of 3 µM dafachronic acid response; activation, % at 6.8 µM; actives 1% (n = 370,000); AID 652126;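 active means activation above the mean over all tested compounds plus 3 SD, cut at about 0.9% in these data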
Of the large screens only hits and unclear results are named; the others gave an inactive call.

CCOC(=O)C1(Cc2cccc(OC)c2)CCCN(C(=O)c2ccc(OC)o2)C1 (centres undefined)	DAX1 inh-2 4.3 (no result: Wee1 stabilizer)
O=[N+]([O-])c1ccc(Nc2ccc3ccccc3c2)nc1	hgDAF-12 ag 11.1
CCc1ccc(OCC(=O)N2CCc3ccccc32)cc1	hgDAF-12 ag 12 (no result: Wee1 stabilizer)
Cc1cc(F)ccc1S(=O)(=O)NCC(c1cccnc1)N1CCc2ccccc21 (centres undefined)	none (no result: Wee1 stabilizer)
COC(=O)c1c[nH]n2c(=O)cc(C)nc12	none
CCN(CC)C(=O)C1=C(C)N(Cc2ccccc2)C(=O)C(CC(=O)NCCN2CCOCC2)C1 (centres undefined)	none (no result: Wee1 stabilizer)
CC1(NC(=O)Nc2ccccc2)CCS(=O)(=O)C1 (centres undefined)	none (no result: DAX1 inh-1)
CCCS(=O)(=O)Nc1cccc(-c2nc3cccnc3s2)c1	none
NS(=O)(=O)c1ccc2nc(NC(=O)Nc3ccccc3F)sc2c1	hgDAF-12 ag 10 (no result: Wee1 stabilizer)
CC(C)(C)c1ccc(C(=O)NC(=S)N2CCCC2)cc1	ssDAF-12 act 1.8 (no result: Wee1 stabilizer)
O=C(CNc1ccccc1)Nc1ccc(F)cc1	hgDAF-12 ag 11, ssDAF-12 act 0.9
O=C(CCSCCc1ccccn1)Nc1ccc(Br)cc1F	ssDAF-12 act 2.0
CCOC(=O)N/N=C\C=C\c1ccc2c(c1)OCO2	DAX1 inh-1 5.2
COc1ccc(OCC(=O)Nc2ccc(C)cc2)cc1	none
O=C(CCN1C(=O)C2C3CCC(C3)C2C1=O)Nc1ccccc1C(F)(F)F (centres undefined)	ssDAF-12 act 6.0
CC(=O)Nc1nc(-c2ccc3c(c2)CCO3)cs1	hgDAF-12 ag 11.5
Cc1ccc(C(=O)NNC(=O)c2cccc(C)c2)cc1	hgDAF-12 ag 11
Cc1cc(NC(=O)CSc2nc3c(C)cccc3cc2C#N)no1	none (no result: Wee1 stabilizer)
COc1cc2c(cc1OC)C(C)N(S(=O)(=O)c1cn(C)cn1)CC2 (centres undefined)	Wee1 stabilizer 9.4 (no result: DAX1 inh-1)
NNc1nc2c(-c3cccc(C(F)(F)F)c3)nnn2c2ccccc12	hcDAF-12 act 6.5 (no result: Wee1 stabilizer)
O=C(Nc1nc2c(s1)CCCC2)Oc1ccccc1	none
CC(C)(C)c1ccc(C(=O)NCCN2CCCC2)cc1	ssDAF-12 act 1.1
COc1cccc(CC2(CO)CCCN(C(=O)c3cc[n+]([O-])cc3)C2)c1 (centres undefined)	DAX1 inh-1 5.1
CCC(C)Nc1ncnc2c1cnn2Cc1ccc(Cl)cc1 (centres undefined)	none
Cc1c(C(=O)Nc2ccccc2N2CCN(C)CC2)oc2ccc(F)cc12	ssDAF-12 act 1.0 (no result: Wee1 stabilizer)
CC(=O)N=C(N)Sc1nc2ccccc2[nH]1	hcDAF-12 act 5.9, hgDAF-12 ag 10.9
C=CCN1[C@H](C#N)[C@@H](c2ccccc2)[C@H]1CO	none (no result: Wee1 stabilizer, DAX1 inh-1)
CCCc1cc(=O)[nH]c(N/N=C/C=C\c2ccccc2)n1	DAX1 inh-1 4.9
O=C(Nc1ccc2nc(-c3cccnc3)[nH]c2c1)c1ccccc1F	none
CCCCCNC(=O)C(C1CC1)n1c(=O)c(-c2ccco2)nc2ccccc21 (centres undefined)	none (no result: Wee1 stabilizer, DAX1 inh-1)
COc1cccc(COC(=O)Nc2ccccc2)c1OC	hgDAF-12 ag 12 (no result: Wee1 stabilizer, DAX1 inh-1)
COc1ccc(S(=O)(=O)Cc2ccc(C(=O)NC3CCC(C)CC3)o2)cc1 (centres undefined)	none (no result: Wee1 stabilizer)
O=C(NCC1CCCCC1)c1ccc([N+](=O)[O-])cc1	DAX1 inh-1 10 (no result: Wee1 stabilizer)
CCN(Cc1ccccc1)c1cc2c(c3c1ccn3C)C1CCC2C1 (centres undefined)	none (no result: Wee1 stabilizer, DAX1 inh-1)
COc1cc(C2C3=C(CC(C)(C)CC3=O)Nc3c2c(=O)[nH]c(=O)n3Cc2ccccc2)ccc1O (centres undefined)	DAX1 inh-1 4.3
CCn1cc(C2=NC(C)CO2)c2ccccc21 (centres undefined)	none
O=C(c1cc(C2CCCCN2C(=O)CCCc2ccccc2)on1)N1CCOCC1 (centres undefined)	none (no result: Wee1 stabilizer, DAX1 inh-1)
O=C(Nc1ccncc1)Nc1cccc(Cl)c1Cl	none (no result: Wee1 stabilizer)
O=C(Nc1nnc(-c2ccc(Cl)cc2)o1)C1CCCCC1	none (no result: Wee1 stabilizer)
COc1cccc(C2CC(c3ccc(Br)cc3)=NN2C(=O)c2ccncc2)c1OC (centres undefined)	Wee1 stabilizer 9.0
COc1ccc(C(=O)C[n+]2cc(Br)cc3ccccc32)cc1[N+](=O)[O-]	hcDAF-12 act 5.9, ssDAF-12 act 1.0 (no result: Wee1 stabilizer)
COc1cc(NC(=O)CSc2nnc3c(C)cc4cc(C)cc(C)c4n23)c(C(=O)O)cc1OC	hgDAF-12 ag 10.7
Cc1cc(NC(=O)CSc2nc3cc(Cl)ccc3s2)no1	none
C/C(=N\NC(=O)c1ccccc1F)c1ccc(C#N)cc1	DAX1 inh-1 4.5
O=C(NC(c1ccc(F)cc1)c1ccc2ccccc2n1)C1CCN(Cc2ccc3ccccc3n2)CC1 (centres undefined)	none (no result: Wee1 stabilizer, DAX1 inh-1)
CN(C)c1ccc(C=NNC(=S)Nc2ccc(F)cc2)cc1	DAX1 inh-1 5.0, hgDAF-12 ag 11 (no result: Wee1 stabilizer)
Cc1ccc(C(=O)c2cc3ccccc3o2)cc1C	hgDAF-12 ag 11
CN(C)c1ccc(NC(=O)Nc2ccc3c(c2)nnn3C)cc1	DAX1 inh-1 6.5 (no result: Wee1 stabilizer)
O=C(NNC(=O)C1CC=CCC1)c1cccc(Br)c1 (centres undefined)	DAX1 inh-1 4.6 (no result: Wee1 stabilizer)
O=C(c1ccc(Br)o1)N1CCCc2ccccc21	none
Cc1cccc(CNC(=O)c2ccc3nc(Cc4ccccc4F)oc3c2)n1	hgDAF-12 ag 11, DAX1 inh-2 3.7 (no result: Wee1 stabilizer)
O=C(Nc1nc(-c2cccs2)cs1)c1ccc(Cl)cc1	none
COC(=O)c1cc(-c2ccccc2)c(=O)n2c1CCC2	none (no result: Wee1 stabilizer, DAX1 inh-1)
C=CCNc1nnc(Cl)c2ccccc12	none (no result: hcDAF-12 act, hgDAF-12 ag, DAX1 inh-2, ssDAF-12 act)
CC(C)(N[C@@H](Cc1c[nH]c2ccccc12)C(=O)NCCCc1ccccc1)C(=O)NCc1ccccc1	none (no result: Wee1 stabilizer, DAX1 inh-1, DAX1 inh-2)
O=C(c1ccc2c(c1)OCO2)N1CCCc2ccccc21	none
COc1ccc(NC(=O)COCC(=O)Nc2ccc(C)cc2)cc1	DAX1 inh-1 5.6 (no result: Wee1 stabilizer)
Cc1cccc(CN2CCN(C3CN(Cc4cn(Cc5ccc(F)cc5)nn4)S(=O)(=O)C3)CC2)c1 (centres undefined)	none (no result: Wee1 stabilizer, DAX1 inh-1)
O=C(Cc1csc(Nc2nc(=S)[nH]c3ccccc23)n1)NCc1ccccc1Cl	hcDAF-12 act 5.9, ssDAF-12 act 1.2
NC(=O)c1ccccc1NS(=O)(=O)c1cccs1	none
CN(Cc1ccccc1)C(=C(Cl)Cl)C(=C1NCCN1)[N+](=O)[O-]	none (no result: hcDAF-12 act, hgDAF-12 ag, DAX1 inh-2, ssDAF-12 act)
O=C(CSc1ccccn1)Nc1ccc2ccccc2c1	none (no result: hcDAF-12 act, DAX1 inh-1, hgDAF-12 ag, DAX1 inh-2, ssDAF-12 act)
O=C(NNc1nc2c(F)cccc2s1)c1ccccc1	DAX1 inh-1 10.2
CC(C)(c1ccccc1)c1ccc(OCC(O)CNC2CCN(Cc3ccccc3)CC2)cc1 (centres undefined)	none
CC(=O)N1CCN(C(=S)NC(=O)c2ccc(S(=O)(=O)N3CCOCC3)cc2)CC1	DAX1 inh-1 4.7
CC[C@H](CCCCCC#N)CCC(=O)N(c1ccccc1)c1ccccc1	none (no result: Wee1 stabilizer, DAX1 inh-1)
